In the library only some 3.2% were active in any assay of this set; here they are far more common.
ANO1 block – blocks the mouse calcium-activated chloride channel TMEM16A | Q8BHY3 | HEK293 TMEM16A/YFP iodide influx fluorescence, ionomycin | normalized B-score (activity score, 25-100; higher = stronger inhibition) at 10 µM | hit rate 1.2% among 310,000 | AID 588511;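 active = ratio plate-corrected score three or more library SD toward inhibition, starting fluorescence score within five deviations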;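 note: score derived from kinetic fluorescence span divided by baseline fluorescence per well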
Target sequence (Q8BHY3 whole entry, looked up): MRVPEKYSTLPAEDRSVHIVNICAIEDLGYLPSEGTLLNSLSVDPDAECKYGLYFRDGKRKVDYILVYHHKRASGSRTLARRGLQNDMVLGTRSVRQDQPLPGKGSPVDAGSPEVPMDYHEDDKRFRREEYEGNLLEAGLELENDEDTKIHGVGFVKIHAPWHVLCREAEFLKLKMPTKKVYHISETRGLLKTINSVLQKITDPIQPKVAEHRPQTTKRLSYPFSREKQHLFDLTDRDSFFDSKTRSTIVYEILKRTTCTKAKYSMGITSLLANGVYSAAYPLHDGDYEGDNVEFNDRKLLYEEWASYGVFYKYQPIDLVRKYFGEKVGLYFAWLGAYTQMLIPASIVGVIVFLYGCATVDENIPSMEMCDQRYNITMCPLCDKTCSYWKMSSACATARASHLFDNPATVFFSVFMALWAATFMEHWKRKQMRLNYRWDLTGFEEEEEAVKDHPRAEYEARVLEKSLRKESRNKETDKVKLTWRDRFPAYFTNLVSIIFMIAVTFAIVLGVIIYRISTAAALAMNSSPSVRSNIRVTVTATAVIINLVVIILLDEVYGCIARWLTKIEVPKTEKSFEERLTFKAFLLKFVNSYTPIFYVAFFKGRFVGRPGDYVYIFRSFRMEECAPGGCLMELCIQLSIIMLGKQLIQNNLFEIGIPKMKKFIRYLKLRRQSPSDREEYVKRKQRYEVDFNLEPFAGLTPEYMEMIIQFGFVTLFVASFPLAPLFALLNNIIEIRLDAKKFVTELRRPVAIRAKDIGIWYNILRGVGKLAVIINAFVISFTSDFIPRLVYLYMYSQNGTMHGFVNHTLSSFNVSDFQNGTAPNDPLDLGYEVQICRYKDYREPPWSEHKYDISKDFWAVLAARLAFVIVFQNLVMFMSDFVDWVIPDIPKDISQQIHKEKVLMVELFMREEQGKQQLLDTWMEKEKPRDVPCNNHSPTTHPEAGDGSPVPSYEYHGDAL
Rce1 inhib – blocks yeast Ras-converting enzyme; yeast membranes, quenched prenylated peptide cleavage fluorescence; calls only; AID 2563; Q03530; hit rate 0.27% among 290,000;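 active = fall in fluorescence gain of 50% or more versus controls, with final raw signal at or below 3038400; inconclusive = same 50% fall but final raw signal above 3038400; inactive = fall in fluorescence gain under 50%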;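 note: plate controls were neutral control wells for no effect and wells lacking membranes for full effect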
Kir21 inh – Kir2.1 (mouse) channel inhibition | P35561 | HEK293-Kir2.1, FluxOR thallium flux fluorescence; hits give low values | B-score at 10 µM | hit rate 0.85% among 310,000 | AID 1672;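 active = fluorescence ratio B-score at or below minus 3 SD of library scores, with starting-brightness B-score within 2 SD, cut at about -4.2 in these data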;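 note: channel flux triggered by added potassium and thallium sulfate stimulus; B-score of peak minus minimum fluorescence over baseline after thallium stimulus; more negative B-score means stronger Kir2.1 block with less thallium influx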
CHT inh – inhibitors of human choline transporter CHT; CHT-expressing cells, membrane potential dye, choline response; hits give low values; B-score at 10 µM; hit rate 0.86% among 310,000; AID 488975;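 active = B-score over 3 SD under the library average, and starting fluorescence ratio not unusually high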;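 note: choline stimulus applied at its EC90 after an EC20 pre-addition; B-score computed on integrated fluorescence ratio after choline addition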
ANO1 activ – mouse TMEM16A channel activation, primary screen | AID 623877 | HEK293 TMEM16A/YFP-H148Q/I152L, iodide quench fluorescence; hits give low values | B-score at 10 µM | hit rate 0.3% among 340,000;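 active = fluorescence-ratio B-score plate-corrected deviation score at least 3 library SD below zero, with starting fluorescence score within 5 deviations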;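 note: channel opened by trigger with iodide after compound preincubation; score built on the fluorescence ratio of max minus min over baseline; more negative score means more quench and so TMEM16A activation or potentiation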
CHT allo act – allosterically activates the human high affinity choline transporter; B-score at 10 µM; Q9GZV3; CHT-expressing cells, membrane potential dye, choline EC20; hits give high values; LV-AA mutant CHT in HEK293 cells; AID 488977; hit rate 0.49% among 310,000;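 active = initial fluorescence not abnormally high and integrated response B-score, plate-corrected, over 3 SD above library mean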
CHT inh conf – human CHT inhibition, confirmatory screen | shares compounds with CHT inh | CHT-expressing cells, choline membrane potential dye; LV-to-AA substituted CHT, HEK293 cells | CHT activity remaining % of control (hits give low values), % at 10 µM | hit rate 70% among 2,400 | AID 493221;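 active = choline transporter activity left, mean of duplicates at 10 µM, below buffer-only control mean minus 3 SD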;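 note: depolarization triggered by choline at its EC90 following an EC20 pre-addition; 0% = hemicholinium-3 full block and 100% = buffer-only control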
HEK293 CHT ctr – CHT inhibitor counter-screen hit in parental HEK293 cells; membrane potential dye, choline response; active = decrease or increase beyond buffer ±3SD; membrane potential ratio readout (active if shifted either direction beyond buffer ±3SD; no single direction) at 10 µM; hit rate 4% among 2,400; shares compounds with CHT inh;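 note: parental cells lack the transporter so any hit is non-specific; ratio is peak minus trough fluorescence over baseline after EC90 choline challenge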
Starred values were filed as active, the others as inactive; i = inactive; u = inconclusive; x = not tested or not shown; + = active, no number.

SMILES	ANO1 block	Rce1 inhib	Kir21 inh	CHT inh	ANO1 activ	CHT allo act	CHT inh conf	HEK293 CHT ctr
O=C(CCc1nnc(Cc2ccc(-c3ccccc3)cc2)o1)N1CCCC1	i	i	-0.74	-5.42*	i	i	45.5%*	i
O=C(Nc1ccccc1Cl)C1CCN(S(=O)(=O)c2cccc3nonc23)CC1	i	i	0.76	i	i	i	x	x
CCC(Oc1ccccc1)C(=O)Nc1ccc(S(=O)(=O)NCC2CCCO2)cc1 (stereo not drawn)	i	i	0.97	-8.73*	i	i	39.7%*	i
C=CCc1cc(C(=O)N2CCCCC2)ccc1O	i	i	0.49	i	i	i	x	x
CC(C)(C)OC(=O)N1CCC(CC2CC(c3ccccc3)=NO2)(C(=O)O)CC1 (stereo not drawn)	i	i	-0.06	i	i	i	x	x
CCOc1cccc(-c2nn(-c3ccccc3)cc2/C=C(/C#N)C(=O)NCCCn2ccnc2)c1	i	+	0.24	-9.19*	i	i	61.2%*	i
O=C(NC1CCCCC1)N1CCN(c2ccc(Cl)cc2)CC1	i	i	2.42	-5.79*	i	i	i	i
CCCN(CCC)CCCNC(=O)c1cn(CC)c2ccc(S(=O)(=O)N3CCOCC3)cc2c1=O	i	i	-1.43	i	i	i	x	x
O=CC1=C(c2ccccc2)Oc2ccccc2O1	i	i	-7.61*	i	i	i	i	i
COc1cccc(CN(C)C(=O)c2sccc2-c2ccccc2)c1OC	i	i	-3.56	i	i	i	x	x
C=CCNC(=O)c1onc(CSc2ccccc2)c1C(=O)O	i	i	0.84	i	i	i	x	x
CCN(CC)C(=O)CSc1nc2ccc(NC(=O)CSc3nccn3C)cc2s1	i	i	2.65	-9.63*	i	i	25.0%*	i
COC(=O)Cn1ccc(N(C)C)c(C#N)c1=O	i	i	2.4	-15.1*	i	i	8.7%*	i
COc1ccc(NC(=O)c2ccc(NC(=O)CSc3nc(N)cc(=O)[nH]3)cc2)cc1	x	x	x	x	i	x	x	x
O=C(CCc1nc2ccccc2s1)NC1CCOC1=O (stereo not drawn)	i	i	-1.36	i	i	i	x	x
CC(C)n1c(O)c(N=NC(=O)CNC(=O)Cc2ccc(Cl)cc2)c2ccccc21	i	i	0.22	-8.01*	i	i	35.5%*	i
COc1ccc(C(=O)Nc2ccc3ccccc3c2)c(OC)c1	i	i	-0.81	i	i	i	x	x
N#Cc1ccc(CN2C=NS(=O)(=O)c3ccccc32)cc1	i	i	2.59	i	i	i	x	x
CN(C(=O)CSc1ncnc2sc3c(c12)CCCC3)C1CCS(=O)(=O)C1 (stereo not drawn)	x	x	x	x	i	x	x	x
Cc1ccccc1NC(=O)N1CCc2ccccc2C1	i	i	0.22	-5.57*	i	i	i	i
Cc1cccc(NC(=O)N2CCN(Cc3ccc(Cl)cc3)CC2)c1	i	i	0.02	i	i	i	x	x
Brc1ccc(-c2nnc(Cc3ccccc3)o2)cc1	i	i	-2.19	i	i	i	x	x
COc1ccccc1NC(=O)C1CCCN(c2ncnc3c2nc2n3CCCCC2)C1 (stereo not drawn)	i	i	1.43	-6.8*	i	i	5.7%*	i
CC(C)c1c(C(=O)N/N=C/c2cccc(OCc3ccc(F)cc3)c2)nnn1-c1nonc1N	i	i	0.88	-6.63*	i	i	68.0%*	i
CC1(C)CC(NC(=O)c2cccc(S(=O)(=O)Nc3cccc(Cl)c3)c2)CC(C)(C)N1	x	x	x	x	i	x	x	x
SMILES	ANO1 block	Rce1 inhib	Kir21 inh	CHT inh	ANO1 activ	CHT allo act	CHT inh conf	HEK293 CHT ctr
CN1CCCN(C(=O)c2ccc(Br)s2)CC1	i	i	-0.15	i	i	i	x	x
CN1CCN(S(=O)(=O)c2cccc(C(=O)NC3CCCc4ccccc43)c2)CC1 (stereo not drawn)	i	i	0.22	-5.59*	i	i	50.6%*	i
Cc1cccc(CCNC(=O)C2CCCN(c3ncnc4c3nc3n4CCCCC3)C2)c1 (stereo not drawn)	i	i	-0.98	-7.61*	i	i	18.7%*	i
COc1ccc2c(c1)c(C(O)CN1CCC(Cc3ccccc3)CC1)c(C)n2C (stereo not drawn)	i	i	-0.91	-10.7*	i	i	21.9%*	i
O=C(c1ccc(Br)cc1)N1CCCC(c2nc(-c3cccs3)no2)C1 (stereo not drawn)	i	i	-3.96	i	i	i	x	x
CCOC(=O)C1CCN(C(=O)CSCc2nc(-c3ccc(OCC)cc3)oc2C)CC1	100*	i	-1.85	-7.64*	i	i	69.5%*	i
Cc1ccc(C(=O)NC2CCC(C)CC2)o1 (stereo not drawn)	i	i	-1.07	i	i	i	x	x
COc1ccc(C(CCN2CCOCC2)c2c(OC)cc(OC)c3c(-c4ccccc4)cc(=O)oc23)cc1 (stereo not drawn)	x	x	x	x	i	x	x	x
COc1ccc2c(c1OC)C(=O)N1c3ccccc3C(=O)N(c3ccccc3)C21 (stereo not drawn)	i	i	0.42	-8.53*	i	i	i	i
CCc1nn2c(N3CCOCC3)cc(C)nc2c1-c1ccc(F)cc1	i	i	0.24	i	i	i	x	x
Cc1ccc(N2CC(C(=O)Nc3ncc([N+](=O)[O-])s3)CC2=O)cc1 (stereo not drawn)	i	i	-1.22	-5.02*	i	i	49.6%*	i
COc1ccccc1C(=O)O/N=C(\c1ccccc1)c1ccncc1	i	i	0.05	i	i	i	x	x
Cc1ccc(C(C)C)c(OCCOCCN2CCNCC2)c1	i	i	-1.83	-6.91*	i	i	21.7%*	i
NNC(=O)COc1ccc2oc3c(c2c1)CCCC3	i	i	-2.51	i	i	i	x	x
